This is an account of results in PubChem BioAssay (NCI).

Common to all, as to assay: NCI-60 one-dose screen, 48 h (100 = growth as untreated, 0 = no growth, -100 = all killed)
The subject of assay [1] is SR leukemia. To be noted: 10 µM unless noted.
In assay [2] the test system is RPMI-8226 leukemia. The settings on record: 10 µM.
Assay [3] concerns OVCAR-8 ovarian. To be noted: 10 µM unless noted.
Assay [4] concerns OVCAR-5 ovarian. The settings on record: 10 µM unless noted.
Assay [5] has as its system OVCAR-4 ovarian. The settings on record: 10 µM unless noted.
Assay [6] relates to SK-OV-3 ovarian. The settings on record: 10 µM.
For assay [7], the system named is IGROV1 ovarian. To be noted: 10 µM unless noted.
The test system of assay [8] is OVCAR-3 ovarian. To be noted: 10 µM unless noted.
Assay [9] has as its system HS 578T breast. To be noted: 10 µM unless noted.
For assay [10], the system named is NCI/ADR-RES ovarian. The settings on record: 10 µM unless noted.

Molecules are shown by their SMILES. This is part of a sample that, as a whole, favours compounds with a hit. Of some 83,000 tested, about 20% had one in any assay.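 Treatment: one concentration, 48 hours, 96-well format. Scoring: percent growth, with anything below 10 considered active.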 A number with no mark means an inactive call. Active and inactive are the calls of the source.

As to `CCC(=O)Nc1nnc(Cc2ccc(OC)c(OC)c2)s1`, the growth in [1] is -18.1% (active); in [2] it was 15.6%; in assay [3], -32.6% (active); in assay [4], 85.9%; in assay [5], -69.7% (active); in assay [6], 24.7%. Further, the growth was 30.1% in assay [7], -45.3% (active) in [8], -13% (active) in assay [9] and 81.3% in [10].

`CCOC(=O)C1=C(C)N2C(=NC3=C(CCCC/C3=C\c3ccccc3)C2c2ccccc2)S1` (centres undefined): the growth is 90.9% in [1]; 96.2% in assay [2]; 103% in assay [3]; 94.8% in assay [4]; 93.4% in [5]; 88.5% in assay [6]. Also, the growth in [7] was 108%; in assay [8], 107%; in [9], 99.6%; in assay [10], 101%.

With `COc1cc(C(=O)/C=C/c2c(-c3cccs3)nc3sccn23)cc(OC)c1OC`, the growth is 10.3% in assay [1]; -0.804% (active) in assay [2]; 0.926% (active) in assay [3]; 0.426% (active) in [4]; -2.2% (active) in assay [5]; -2.52% (active) in assay [6]. Further, the growth is 5.57% (active) in [7], -19.1% (active) in assay [8], -9.28% (active) in [9] and -29.7% (active) in assay [10].

For `COc1ccc(C(=O)C2=CC(=O)C(=O)C2)cc1OC`, the growth is 94.3% in [1]; 98.7% in assay [2]; 113% in assay [3]; 98.2% in assay [4]; 109% in [5]; 104% in assay [6]. Besides, the growth is 99.3% in assay [7], 108% in assay [8], 110% in assay [9] and 99.5% in [10].

Take `COc1ccc(C2OCC(C)(C)CO2)cc1OC`: the growth in assay [1] was 100%; in assay [2] it was 95.6%; in assay [3], 105%; in assay [4], 100%; in [5] it was 104%; in [6], 107%. Besides, the growth in assay [7] is 139%; in assay [8], 117%; in assay [9], 109%; in assay [10], 108%.

Regarding `COc1cc(NC(=O)COc2ccccc2)c(C(N)=O)cc1OC`, the growth in assay [1] was 23.3%; in assay [2] it was 9.18% (active); in assay [3], 34.2%; in assay [4] it was 48.8%; in [5], 93.9%; in [6], 30.4%. Moreover, the growth in assay [7] is 43.9%; in assay [8] it was 6.16% (active); in assay [9] it was 29.6%; in [10], 10.2%.

With `NC(=O)c1cc(I)ccc1NC(=O)COc1ccccc1`, the growth in assay [1] is 20.2%; in assay [2], 9.76% (active); in assay [3] it was 15.9%; in assay [4], 39.1%; in assay [5] it was 78.9%; in assay [6], -2.65% (active). Moreover, the growth in assay [7] is 44.2%; in [8], 12%; in assay [9], 36.6%; in assay [10] it was 4.28% (active).

For `O=[N+]([O-])c1ccc(O)c2ncccc12`, the growth in assay [1] is 21.5%; in [2], 52.4%; in assay [3], 25.3%; in [4] it was 89.8%; in assay [5], 33.8%; in assay [6], 75.2%. The growth in [7] was 29.1%; in assay [8] it was 11.1%; in [9] it was 74.2%; in assay [10] it was 22.9%.

As for `Cc1nc2nc(C(F)(F)F)[nH]c2nc1C`, the growth is 111% in assay [1]; 92.1% in [2]; 105% in assay [3]; 115% in assay [4]; 97.7% in assay [5]; 98.5% in [6]. Besides, the growth in assay [7] was 117%; in assay [8], 116%; in assay [9], 119%; in [10], 107%.

As for `O=C1N/C(=C\c2ccccc2)c2ncccc21`, the growth is 76.4% in assay [1]; 106% in assay [2]; 110% in [3]; 118% in assay [4]; 95.5% in [5]; 89.9% in assay [6]. The growth is 92.3% in [7], 99.2% in assay [8], 120% in [9] and 103% in assay [10].

With `O=C(Nc1ccc(Cl)c(Cl)c1)NC(CO)(CO)CO`, the growth is 101% in assay [1]; 96.7% in assay [2]; 96.8% in assay [3]; 94.7% in assay [4]; 110% in assay [5]; 95.5% in assay [6]. Also, the growth in [7] is 100%; in [8], 104%; in [9] it was 96%; in assay [10], 100%.

In the case of `COc1ccc(NC(=O)c2ccc3c(c2)nc(-c2ccc(Cl)cc2)n3-c2cc(C(C)(C)C)[nH]n2)cc1`, the growth was 79.7% in assay [1]; 90.2% in [2]; 89.3% in [3]; 100% in [4]; 72.7% in assay [5]; 114% in assay [6]. The growth is 88.7% in assay [7], 94.5% in [8], 62% in assay [9] and 80.1% in assay [10].

Turning to `CCCCNNC(=O)c1ccc(Br)cc1`, the growth was 40.9% in [1]; 17.8% in [2]; 25.8% in assay [3]; 41.1% in [4]; 73.9% in [5]; 85% in [6]. For the same compound, the growth in assay [7] is 60.1%; in assay [9], 56.8%.

On to `Cn1c2c(cc(S(=O)(=O)c3ccccc3)c1=O)CCc1c-2cnn1-c1cccc(Cl)c1`, for which the growth in [1] is 77.6%; in assay [2], 82.6%; in assay [3], 88.8%; in assay [4] it was 93%; in assay [5], 60.9%; in assay [6], 86.8%. Also, the growth in [7] is 97.5%; in [8], 98.1%; in [9], 92%; in assay [10], 90.6%.

As to `O=c1[nH]c(=S)[nH]c(=O)n1Cc1cccc2ccccc12`, the growth is 102% in [1]; 106% in [2]; 99.7% in assay [3]; 107% in assay [4]; 93.4% in [5]; 102% in assay [6]. The growth in [7] is 115%; in [8], 113%; in assay [9], 102%; in assay [10], 108%.

`COc1ccc2nc(-n3nc(C)cc3C)c(-n3nc(C)cc3C)nc2c1`: the growth was 95% in assay [1]; 102% in assay [2]; 126% in assay [3]; 103% in assay [4]; 111% in [5]; 113% in assay [6]. Moreover, the growth in assay [7] is 113%; in assay [8] it was 126%; in assay [10] it was 100%.

Take `O=C(C[Si](CC(=O)c1cccc(C(F)(F)F)c1)CC(=O)c1cccc(C(F)(F)F)c1)c1cccc(C(F)(F)F)c1`: the growth was 5.27% (active) in assay [1]; 4.44% (active) in [2]; 90.9% in assay [3]; 91.4% in assay [4]; 88.3% in assay [5]; 98.3% in assay [6]. Besides, the growth is 48.3% in assay [7], 37.8% in assay [8] and 78.4% in assay [10].

With `CCC12CCC3c4ccc(O)cc4CCC3C1CC(O)C2O` (centres undefined), the growth was 19.3% in assay [1]; 89% in assay [2]; 91.5% in [3]; 103% in [4]; 82.7% in assay [5]; 98.7% in [6]. The growth in [7] was 82.8%; in [8], 95.4%; in assay [9] it was 76.8%; in assay [10], 47.1%.

As for `CC(C)(C)[Si](C)(C)OC1[C@@H](COC(=O)NC(=O)CCl)O[C@@H](n2cnc3c(N)ncnc32)[C@H]1O[Si](C)(C)C(C)(C)C` (some centres undefined), the growth is -57.5% (active) in [1]; -29.5% (active) in assay [2]; -7.49% (active) in [3]; 77.4% in assay [4]; 36.9% in assay [5]; 87.8% in [6]. Further, the growth in [7] is -68.3% (active); in [8], 0.626% (active); in assay [9], 74.5%; in [10], 46.6%.

For `COc1cccc(C2CC(=O)Nc3cc4c(cc32)OCO4)c1OC` (centres undefined), the growth in assay [1] was 86.2%; in assay [2], 79.2%; in assay [3] it was 98.6%; in assay [4], 98.8%; in assay [5], 95%; in [6], 102%. Also, the growth in assay [7] is 93.4%; in assay [8], 99.7%; in [9], 93.1%; in assay [10] it was 92.2%.

On to `CC1(C)N=C(N)N=C(N)N1c1cccc(/C=C/C=C/c2cccc([N+](=O)[O-])c2)c1`, for which the growth in assay [1] was 37%; in assay [2] it was 8.42% (active); in [3] it was 84.1%; in assay [4], 44.7%; in [5], 65.3%; in assay [6], 83.3%. Further, the growth in [7] was 35.3%; in assay [8], 30.1%; in [9], 95%; in assay [10], 108%.

Turning to `Cc1nc2cc(Nc3nc(NCCO)nc(Nc4ccc(F)cc4)n3)ccc2n1Cc1ccccc1`, the growth was 14.9% in [1]; 14.2% in assay [2]; 80% in assay [3]; 114% in assay [4]; 95.3% in assay [5]; 105% in [6]. For the same compound, the growth is 88.9% in assay [7], 90.2% in assay [8], 107% in [9] and 97.7% in assay [10].

As to `COc1ccc(NC(=O)COc2ccccc2)c(C(N)=O)c1`, the growth was 24.5% in assay [1]; 11.9% in [2]; 35.2% in assay [3]; 43.6% in [4]; 87.7% in assay [5]; 4.18% (active) in assay [6]. In addition, the growth was 46% in assay [7], 0.699% (active) in assay [8], 27.9% in [9] and 5.8% (active) in assay [10].

With `CCN(C(=O)c1ccc2c3c(cccc13)C=C2)c1ccccc1`, the growth was 83.4% in assay [1]; 96.7% in assay [2]; 91.2% in assay [3]; 90.5% in assay [4]; 106% in [5]; 96% in assay [6]. Further, the growth was 102% in assay [7], 120% in assay [9] and 93.2% in [10].

As for `CON=C1C[C@]2(C[C@@H]3C[C@@H](C/C=C(\C)C[C@@H](C)/C=C/C=C4\CO[C@@H]5[C@H](O)C(C)=C[C@@H](C(=O)O3)[C@]45O)O2)O[C@H](/C(C)=C/C(C)C)[C@H]1C`, the growth in [1] is -39.5% (active); in assay [2], 43.7%; in assay [3], 66.4%; in assay [4], 70.1%; in assay [5] it was 57.2%; in assay [6] it was 95.2%. Besides, the growth in [7] is 28.1%; in [8], 1.95% (active); in [9], 60.2%; in assay [10] it was 64.8%.

In the case of `O=c1onc(-c2ccccc2)c2ccccc12`, the growth in assay [1] was 101%; in assay [2], 98.4%; in [3], 103%; in assay [4] it was 116%; in [5], 106%; in [6], 112%. For the same compound, the growth in assay [7] is 113%; in assay [8], 113%; in assay [10] it was 103%.

In the case of `O=C1CC(c2ccsc2)c2snc(-c3ccc(Cl)cc3)c2N1` (centres undefined), the growth in assay [1] is 20.9%; in assay [2] it was 12.5%; in assay [3], 40.8%; in [4], 47.7%; in assay [5] it was 37.5%; in [6] it was -3.45% (active). Also, the growth in assay [7] is 40.7%; in assay [8], -14% (active); in assay [9], 46%; in assay [10] it was 16.8%.

As to `Cc1ccc(S(=O)(=O)N2CCc3ccc(O)c4c3C2Cc2cc(Cl)ccc2-4)cc1` (centres undefined), the growth was 18.9% in assay [1]; 93.8% in assay [2]; 75.4% in assay [3]; 99% in [4]; 70.3% in assay [5]; 70% in [6]. In addition, the growth in [7] was 57.6%; in [8], -3.87% (active); in assay [9] it was 62.8%; in assay [10] it was 42.6%.
